This note sets out measurements from PubChem BioAssay (NCATS).

In experiment [1] the target is Bile acid receptor (Homo sapiens) (UniProt Q96RI1). In words: qHTS assay for small molecule antagonists of farnesoid X receptor signaling (AID 588526). Note: potency is the fitted concentration of half-maximal effect. The procedure, abridged:
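Beta-lactamase reporter antagonist mode: HEK293T FXR-UAS-bla cells, titrated compound, CDCA stimulation, 16 h 37 C, CCF4 dye 2 h RT. Data normalized to CDCA 50 uM and DMSO; Hill-fit IC50.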

For experiment [2] the target is unchanged. The experiment is described as follows: qHTS assay for small molecule agonists of farnesoid X receptor signaling (AID 588527).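 Note: series mostly up to about 77 µM; 0% = vehicle basal and 100% = reference agonist.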 The conditions noted are these: HEK293T FXR-UAS-bla, beta-lactamase ratio, 16 h; activation: stronger effect = higher value. The gist of the method:
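Quantitative HTS used FXR-UAS-bla HEK293T cells with 16 h compound incubation at 37 C. EC50 values came from concentration-response curves normalized to chenodeoxycholic acid.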

For experiment [3], the target named is Glucocorticoid receptor (Homo sapiens) (UniProt P04150). In words: qHTS assay for small molecule agonists of glucocorticoid receptor signaling (AID 588532; active = well fitted curve in the direction sought with a large enough effect in the signal ratio, with a control signal flat; the % refers to the signal ratio;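 note: 100% = dexamethasone at 0.1 µM and 0% = DMSO only wells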). The conditions noted are these: HeLa MMTV-bla, beta-lactamase ratio, agonist, 18 h; activation: stronger effect = higher value, percent of dexamethasone control, DMSO zero. The procedure, abridged: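 Agonist-mode qHTS: GRE-driven beta-lactamase in HeLa cells exposed 18 h to titrated compounds (up to 92 uM), then CCF4 ratio read after 2 h at RT; Hill-fitted EC50, efficacy relative to 0.1 uM dexamethasone.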
Glucocorticoid receptor (Homo sapiens), sequence (P04150 whole entry, looked up): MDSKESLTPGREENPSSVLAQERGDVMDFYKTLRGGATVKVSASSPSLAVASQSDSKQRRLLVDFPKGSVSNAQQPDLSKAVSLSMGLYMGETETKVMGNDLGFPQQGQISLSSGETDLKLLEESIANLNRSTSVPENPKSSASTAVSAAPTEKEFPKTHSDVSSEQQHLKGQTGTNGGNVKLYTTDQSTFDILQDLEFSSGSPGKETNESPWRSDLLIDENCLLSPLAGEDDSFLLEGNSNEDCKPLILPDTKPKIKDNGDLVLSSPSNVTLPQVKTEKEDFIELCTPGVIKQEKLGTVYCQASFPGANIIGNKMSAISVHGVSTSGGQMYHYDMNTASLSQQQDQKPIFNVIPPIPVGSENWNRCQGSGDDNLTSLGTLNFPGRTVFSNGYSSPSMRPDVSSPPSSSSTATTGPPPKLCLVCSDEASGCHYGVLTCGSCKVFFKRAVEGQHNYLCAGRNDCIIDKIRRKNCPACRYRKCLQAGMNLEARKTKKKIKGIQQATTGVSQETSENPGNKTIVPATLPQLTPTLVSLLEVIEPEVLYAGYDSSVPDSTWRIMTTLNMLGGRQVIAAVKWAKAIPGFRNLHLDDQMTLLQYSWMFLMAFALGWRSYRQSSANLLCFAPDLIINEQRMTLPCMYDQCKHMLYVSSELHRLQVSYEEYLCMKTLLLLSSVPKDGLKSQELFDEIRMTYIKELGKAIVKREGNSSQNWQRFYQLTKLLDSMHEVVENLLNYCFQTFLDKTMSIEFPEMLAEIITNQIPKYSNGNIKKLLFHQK

For experiment [4] the target is unchanged. The experiment is described as follows: qHTS assay for small molecule antagonists of glucocorticoid receptor signaling (AID 588533; active = well fitted inhibition curve with a large enough effect in the signal ratio, with a control signal flat, not every such curve was filed as active; the % refers to the signal ratio;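 note: cells stimulated with 2 nM dexamethasone as agonist; % is set by controls: 0 for no effect and ±100 for the full control effect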). The gist of the method:
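Antagonist-mode qHTS: compound titrations added to GRE-bla HeLa cells, then dexamethasone 2 nM final; 18 h, 37 C. CCF4 FRET fluorescence normalized to dexamethasone and DMSO; IC50 from Hill fit.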

Experiment [5] can be described thus: qHTS assay for small molecule antagonists of peroxisome proliferator-activated receptor delta signaling (AID 588535; active = well fitted inhibition curve with a large enough effect in the signal ratio, with a control signal flat, not every such curve was filed as active; the % refers to the signal ratio; note: potency is the fitted concentration of half-maximal effect;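 for max response: cells co-treated with a PPAR-delta agonist as stimulator during compound exposure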). The conditions noted are these: HEK293T PPARd-UAS-bla, beta-lactamase FRET ratio, 18 h; 460 nm channel. The procedure, abridged: (§1)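 Cell-based beta-lactamase assay in antagonist mode: 4000 HEK293T PPAR-delta-UAS-bla cells per well, 5 hr preincubation then 18 hr compound incubation at 37 C. IC50 obtained by Hill equation fitting.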

Experiment [6] concerns the target Peroxisome proliferator-activated receptor delta (Homo sapiens) (UniProt Q03181). Described as above. The gist of the method: as §1
A short description of experiment [7]: qHTS assay for small molecule agonists of the antioxidant response element (ARE) signaling pathway (AID 651741; active = well fitted activation curve with a large enough effect in the signal ratio; the % refers to the signal ratio; note: potency is the fitted concentration of half-maximal effect; for activation: % of control where 0% means no effect). The procedure, abridged:
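Seeding 2,000 ARE-bla HepG2 cells per well preceded a 5 h incubation at 37 C/5% CO2 and a 16 h compound exposure at 37 C. Beta-lactamase reporter activity was then quantified by fluorescence after 2 h with LiveBLAzer B/G FRET substrate.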

A short description of experiment [8]: qHTS assay for small molecule activators of the nuclear factor-kappa B (NF-kB) signaling pathway (AID 651749; active = well fitted activation curve with a large enough effect in the signal ratio; the % refers to the signal ratio; note: series mostly up to about 77 µM; % of control where 0% means no effect). The conditions noted are these: NF-kB-bla ME-180 cells, beta-lactamase FRET ratio, 16 h; activation: stronger effect = higher value. The procedure, abridged: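 Stably transfected ME-180 line; NF-kB response element upstream of beta-lactamase. Treatment: compound or DMSO, 16 hr. Detection: fluorescent FRET substrate.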

A short description of experiment [9]: qHTS assay for small molecule activators of the human pregnane X receptor (PXR) signaling pathway (AID 720659; call rule not given here; note: 0% is about no effect).
The target in experiment [10] is Androgen receptor (Homo sapiens) (UniProt P10275). In words: qHTS assay for small molecule agonists of androgen receptor signaling (AID 588515; active = well fitted curve in the direction sought with a large enough effect in the signal ratio, with a control signal flat; the % refers to the signal ratio; note: % is set by controls: 0 for no effect and ±100 for the full control effect). The conditions noted are these: AR-UAS-bla HEK293, beta-lactamase ratio, agonist 16 h; stronger effect = higher value. The gist of the method:
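EC50 and efficacy came from Hill fits of titrations (up to 92 uM) normalized to 30 nM R1881 as 100% and DMSO as 0%. Compound exposure was 16 h at 37 C on AR-UAS-bla HEK293 cells, with a 405/460/530 nm CCF4 fluorescence read.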

The target is the same in experiment [11]. The experiment is described as follows: qHTS assay for small molecule antagonists of androgen receptor signaling (AID 588516; active = well fitted curve in the direction sought with a large enough effect in the signal ratio, with a control signal flat, not every such curve was filed as active; the % refers to the signal ratio; note: potency is the fitted concentration of half-maximal effect). The procedure, abridged: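 AR-UAS-bla-GripTite HEK 293 cells (2000/well, 5 h at 37 C) received compound titrations, then R1881 at 10 nM final; after 16 h at 37 C, CCF4 dye 2 h RT, beta-lactamase fluorescence read; IC50 from Hill fits.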

For experiment [12], the target named is Vitamin D3 receptor (Homo sapiens) (UniProt P11473). The experiment is described as follows: qHTS assay for small molecule agonists of vitamin D receptor signaling (AID 588543).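 Note: 0% = DMSO basal and 100% = reference agonist control.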 The gist of the method:
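GeneBLAzer VDR-UAS-bla HEK293T cells in 2% charcoal-stripped FBS medium were dosed with compound titrations for 16 h at 37 °C; CCF4 β-lactamase readout (405 nm ex, 460/530 nm em). EC50 and efficacy from Hill fits, normalized to 50 nM calcitriol (100%) and DMSO (0%).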

“And” between values parts separate entries of the source, which are not always exact repeats. Identical values can stand only once. Records with an inconclusive call do not appear. The source made the active and inactive calls. Unless noted, calls come from the whole dose curve.

Vitamin D3 receptor (Homo sapiens), sequence (P11473 whole entry, looked up): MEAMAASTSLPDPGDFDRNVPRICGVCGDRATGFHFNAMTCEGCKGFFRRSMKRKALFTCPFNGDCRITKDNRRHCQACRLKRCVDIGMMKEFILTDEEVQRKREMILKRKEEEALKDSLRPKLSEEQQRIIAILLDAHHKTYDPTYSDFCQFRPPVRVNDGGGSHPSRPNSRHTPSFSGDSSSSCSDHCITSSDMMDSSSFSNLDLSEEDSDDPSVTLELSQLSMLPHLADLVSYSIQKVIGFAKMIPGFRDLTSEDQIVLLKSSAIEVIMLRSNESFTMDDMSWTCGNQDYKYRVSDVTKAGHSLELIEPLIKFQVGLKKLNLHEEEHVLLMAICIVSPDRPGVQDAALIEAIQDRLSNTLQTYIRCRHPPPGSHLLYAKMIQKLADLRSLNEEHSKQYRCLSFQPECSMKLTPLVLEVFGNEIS
Androgen receptor (Homo sapiens), sequence (P10275 whole entry, looked up): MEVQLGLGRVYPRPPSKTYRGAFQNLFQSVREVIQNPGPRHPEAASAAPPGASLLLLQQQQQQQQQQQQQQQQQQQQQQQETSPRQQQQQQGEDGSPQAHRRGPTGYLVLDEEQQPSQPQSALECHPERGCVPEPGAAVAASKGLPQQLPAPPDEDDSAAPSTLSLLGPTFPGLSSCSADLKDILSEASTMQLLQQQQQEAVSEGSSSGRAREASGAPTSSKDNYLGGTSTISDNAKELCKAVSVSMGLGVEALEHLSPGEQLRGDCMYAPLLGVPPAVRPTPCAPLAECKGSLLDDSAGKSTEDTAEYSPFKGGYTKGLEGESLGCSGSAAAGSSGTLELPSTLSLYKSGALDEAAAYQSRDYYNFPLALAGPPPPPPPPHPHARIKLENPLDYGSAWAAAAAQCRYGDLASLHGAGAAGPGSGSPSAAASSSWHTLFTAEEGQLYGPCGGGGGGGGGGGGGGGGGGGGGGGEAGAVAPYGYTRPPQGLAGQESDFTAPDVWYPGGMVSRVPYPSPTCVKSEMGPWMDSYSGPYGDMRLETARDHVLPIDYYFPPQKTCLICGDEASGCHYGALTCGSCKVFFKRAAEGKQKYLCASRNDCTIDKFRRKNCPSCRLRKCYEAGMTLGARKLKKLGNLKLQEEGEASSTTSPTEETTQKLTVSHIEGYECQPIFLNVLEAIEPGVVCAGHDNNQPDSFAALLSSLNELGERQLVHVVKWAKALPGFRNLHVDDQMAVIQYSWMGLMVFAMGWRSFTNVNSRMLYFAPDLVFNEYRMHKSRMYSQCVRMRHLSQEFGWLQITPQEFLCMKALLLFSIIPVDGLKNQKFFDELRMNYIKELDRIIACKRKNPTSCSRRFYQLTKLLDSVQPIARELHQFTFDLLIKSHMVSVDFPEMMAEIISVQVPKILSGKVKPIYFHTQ
Bile acid receptor (Homo sapiens), sequence (Q96RI1 whole entry, looked up): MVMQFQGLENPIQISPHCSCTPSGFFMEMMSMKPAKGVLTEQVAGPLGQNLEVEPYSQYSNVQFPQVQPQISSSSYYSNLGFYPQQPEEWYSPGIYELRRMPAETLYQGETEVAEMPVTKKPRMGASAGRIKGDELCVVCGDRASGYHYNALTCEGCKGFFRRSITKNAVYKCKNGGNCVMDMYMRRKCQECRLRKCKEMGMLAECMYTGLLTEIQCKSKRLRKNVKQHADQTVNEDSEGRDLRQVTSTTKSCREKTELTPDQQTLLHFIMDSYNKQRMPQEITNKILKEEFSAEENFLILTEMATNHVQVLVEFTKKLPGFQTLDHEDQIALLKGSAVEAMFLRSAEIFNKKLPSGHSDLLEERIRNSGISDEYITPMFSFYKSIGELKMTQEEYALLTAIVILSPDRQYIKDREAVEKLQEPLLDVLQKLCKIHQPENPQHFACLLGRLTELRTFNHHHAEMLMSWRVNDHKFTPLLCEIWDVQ
Peroxisome proliferator-activated receptor delta (Homo sapiens), sequence (Q03181 whole entry, looked up): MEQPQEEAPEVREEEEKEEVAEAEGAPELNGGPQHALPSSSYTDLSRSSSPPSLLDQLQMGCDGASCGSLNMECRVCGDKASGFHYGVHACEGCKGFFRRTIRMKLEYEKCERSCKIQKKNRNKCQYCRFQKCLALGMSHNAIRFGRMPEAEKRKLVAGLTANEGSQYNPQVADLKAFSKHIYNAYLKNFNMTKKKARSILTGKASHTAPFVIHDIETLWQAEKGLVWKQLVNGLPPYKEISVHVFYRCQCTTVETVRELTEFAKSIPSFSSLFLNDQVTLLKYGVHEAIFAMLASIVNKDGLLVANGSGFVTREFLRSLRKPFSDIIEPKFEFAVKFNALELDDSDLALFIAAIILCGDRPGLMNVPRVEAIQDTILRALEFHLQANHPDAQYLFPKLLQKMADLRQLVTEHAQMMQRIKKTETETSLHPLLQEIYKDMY

Turning to `CCOP(=S)(NC(C)C)Oc1ccccc1C(=O)OC(C)C` (centres undefined), the Potency result in experiment [1], in [4], in experiment [6] and in experiment [7] was “inactive” throughout. The activation in experiment [2] was 8.84% (inactive); in [3] it was -0.106% (inactive). Further, the max response in experiment [5] is -3.59%.

Take `CCCN(CCC)c1c([N+](=O)[O-])cc(C(F)(F)F)c(N)c1[N+](=O)[O-]`: the activation in experiment [2] was 9.33% (inactive).

In the case of `Cc1cc(Cl)ccc1OC(C)C(=O)O` (centres undefined), the max response in experiment [5] worked out at 36.3%. In addition, the Potency entry in [6] and in experiment [7] was “inactive” in each case. Besides, the activation in [8] is -2.72% (inactive). In [9], the call was inactive.

As for `O=P(OCC(Br)CBr)(OCC(Br)CBr)OCC(Br)CBr` (centres undefined), the activation in experiment [10] is -12.7% (inactive); in experiment [2], 0.554% (inactive). In experiment [5], the max response was -17.7%. Moreover, in [6], the Potency result was “inactive”. For the same compound, in experiment [7], the Potency is 15.4 µM (active).

For the compound `CNC(=O)O/N=C(\SC)C(=O)N(C)C`, the figures for the activation in experiment [10] and in [8] were -0.759% (inactive) and -1.34% (inactive), respectively. Also, the Potency entry in experiment [11] and in experiment [6] was “inactive” each time. Besides, the max response in [5] was found to be 22.2%. Moreover, the compound was classed as inactive in experiment [9].

For the compound `COc1nc(C)nc(NC(=O)NS(=O)(=O)c2ccccc2Cl)n1`, the activation in experiment [3] was -6.7% (inactive). The Potency result in experiment [4] and in [7] was “inactive” throughout. Moreover, the compound was classed as inactive in experiment [12] and in [9].

As for `Clc1ccccc1-c1nnc(-c2ccccc2Cl)nn1`, the max response in experiment [5] is -44.7%. Moreover, in experiment [6], the Potency entry is “inactive”.

Regarding `C=C(C)CN(CC)c1c([N+](=O)[O-])cc(C(F)(F)F)cc1[N+](=O)[O-]`, the activation is 1.61% (inactive) in experiment [3] and -4.66% (inactive) in experiment [8]. In experiment [5], the max response came out at 5.96%. Further, the Potency result in experiment [6] was “inactive”. Further, the result in experiment [12] was inactive.

As to `COc1cnc(OC)n2nc(NS(=O)(=O)c3c(OCC(F)F)cccc3C(F)(F)F)nc12`, the result in experiment [9] was inactive.

As for `CCSCc1ccccc1OC(=O)NC`, the Potency result in [1] and in experiment [4] was “inactive” each time. In addition, the activation in [2] is 3.09% (inactive); in experiment [3] it was 1.02% (inactive). For the same compound, in experiment [12], the call was inactive.

Regarding `CNC(=O)Oc1cc(C)cc(C(C)C)c1`, the max response in experiment [5] was -13.9%. Also, in [6], the Potency result was “inactive”. In addition, the call in [12] and in experiment [9] was inactive.

On to `CC(C)(C)C(=O)[C@H](Oc1ccc(Cl)cc1)n1cncn1`, for which the values for the activation in experiment [3] and in experiment [8] were -0.211% (inactive) and -5.68% (inactive), respectively. Besides, in experiment [4], the Potency result is “inactive”. In [12], the result was inactive.

Take `OC(Cn1cncn1)(c1ccc(F)cc1)c1ccccc1F` (centres undefined): the activation in [8] is 0.295% (inactive). The call in experiment [9] was inactive.

For the compound `CC1(C)CN=C(NN=C(/C=C/c2ccc(C(F)(F)F)cc2)/C=C/c2ccc(C(F)(F)F)cc2)NC1`, the Potency in [11] was 35.5 µM (active); in experiment [1], 31.6 µM (active); in experiment [6], 39.8 µM (active). The max response in experiment [5] was -117%. In experiment [9], the compound was called inactive.

Regarding `Clc1ccc([C@@]2(Cn3cncn3)C[C@H](Br)CO2)c(Cl)c1`, the Potency entry in experiment [1], in experiment [4] and in experiment [7] was “inactive” throughout. The activation is -2.3% (inactive) in [2], 2.56% (inactive) in experiment [3] and -1.71% (inactive) in experiment [8].

As to `O=C=Nc1ccc(Cl)cc1`, in experiment [5], the max response is -52.1%. Besides, in experiment [6], the Potency result was “inactive”. The compound was classed as inactive in [12] and in experiment [9]. In addition, the activation in experiment [8] is -0.765% (inactive).

Consider `CCOC(=O)Nc1cccc(OC(=O)Nc2ccccc2)c1`, for which the Potency result in experiment [4] and in experiment [6] was “inactive” each time. Further, the max response in experiment [5] came out at 9.77%. The call in experiment [12] was inactive. Moreover, the activation in [8] was 0.127% (inactive).

Consider `O=C(O)c1nc(Cl)ccc1Cl`, for which the activation in experiment [3] is -4.22% (inactive) and 6.64% (inactive). Also, in experiment [4], the Potency entry was “inactive”. The call in experiment [9] was inactive.

Take `Clc1ccc([C@@]2(Cn3cncn3)C[C@@H](Br)CO2)c(Cl)c1`: the Potency entry in experiment [1] and in experiment [6] was “inactive” throughout. For the same compound, the values for the activation in experiment [2], in experiment [3] and in experiment [8] were 3.84% (inactive), -12.1% (inactive) and -2.08% (inactive), respectively. Further, the max response in experiment [5] was -0.908%. Besides, in [12], the compound was classed as inactive.

Take `COP(=O)(OC)O/C(C)=C/C(=O)N(C)C`: the max response in experiment [5] was -17.4%. In addition, the Potency result in experiment [6] is “inactive”. Moreover, the activation in experiment [8] is -1.74% (inactive). Further, the outcome in experiment [9] was inactive.

Regarding `Nc1nc(N)nc(Cl)n1`, the activation in [3] was -0.33% (inactive) and 1.13% (inactive). In addition, the Potency result in experiment [4] and in experiment [7] was “inactive” in each case. For the same compound, the compound was classed as inactive in [9].

For `CCNP(=S)(OC)O/C(C)=C/C(=O)OC(C)C` (centres undefined), the activation is -6.1% (inactive) in experiment [3] and 0.112% (inactive) in experiment [8]. For the same compound, in [4], the Potency entry was “inactive”. In experiment [12], the result was inactive.

For the compound `CCOP(=O)(OCC)SCCSCC`, in experiment [8], the activation is 0.345% (inactive). For the same compound, the compound was called inactive in experiment [9].

Take `CCSC(C)CC1CC(=O)C(/C(CC)=N/OC/C=C/Cl)=C(O)C1` (centres undefined): the activation in experiment [10] was 3.31% (inactive); in [2], 0.0799% (inactive); in experiment [3] it was -3.59% (inactive); in [8], 0.614% (inactive). Moreover, the Potency result in experiment [1] and in experiment [6] was “inactive” in each case. Besides, in [5], the max response came to 62.4%. Moreover, in experiment [12], the compound was classed as inactive.

Take `CNC(=O)/C=C(\C)OP(=O)(OC)OC`: the Potency entry in [1], in experiment [6] and in experiment [7] was “inactive” each time. The activation in [2] was 6.76% (inactive); in experiment [3] it was -1.15% (inactive). In addition, the max response in experiment [5] worked out at 32.8%. In addition, the call in [12] was inactive.

Take `Cc1cc(C)nc(NC(=O)NS(=O)(=O)c2ccccc2C(=O)OC2COC2)n1`: the activation in [10] was -3.69% (inactive); in experiment [2], 1.23% (inactive); in experiment [3], 10.1% (inactive); in experiment [8], 1.32% (inactive). In addition, the Potency entry in experiment [11], in experiment [1] and in experiment [6] was “inactive” in each case. Moreover, in experiment [5], the max response worked out at 2.3%. The result in experiment [12] and in experiment [9] was inactive.

Take `CC1(C)Cc2cccc(O)c2O1`: the Potency result in [7] is “inactive”. Also, the compound was called inactive in experiment [9].

As to `CCNc1nc(NCC)nc(SC)n1`, the activation in [3] was -3.89% (inactive); in experiment [8] it was 0.586% (inactive). Moreover, the Potency result in [4] is “inactive”. The compound was classed as inactive in experiment [12] and in experiment [9].
